Data published in PubChem BioAssay AID686978 (National Center for Advancing Translational Sciences (NCATS), 2013).
“And” between values parts separate entries of the source, which are not always exact repeats. Equal values may be shown once. The whole screen tested about 420,000 compounds, of which about 64,000 (15%) were called active. Not shown: some 27% with an inconclusive outcome. The call rests on the fitted dose curve; in most records, active means well fitted inhibition curve with a large enough effect; inconclusive means small, poorly fitted or top-dose-only effect; inactive means flat fitted curve, though single readings scatter. These entries were drawn from the full list.

Assay: qHTS for Inhibitors of human tyrosyl-DNA phosphodiesterase 1 (TDP1): qHTS in cells in absence of CPT; further: nearly all actives have a fitted effect of over 55% in size
Conditions: DT40 Tdp1-/- hTDP1 cells, no CPT, ATP luminescence, 48 h; activity change, negative = growth inhibition: at 46.2 µM (top of the series)
Procedure, shortened: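 No-CPT arm: Tdp1-/-;hTDP1 DT40 cells (400/well) plus compounds, incubated ≥48 hr at 37 °C. Readout CellTiter-Glo luminescence.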
On the % scale 0 is the no-effect control and ±100 the full control effect; potency means the concentration at half of the fitted maximal effect.

| SMILES | activity change, negative = growth inhibition | Potency |
| --- | --- | --- |
| COCC1CCN(C(=O)C2CCC(=O)N(Cc3cccc(C(F)(F)F)c3)C2)CC1 (stereo unspecified) | -1.97% (inactive) |  |
| CCOc1ccc(CNC(=O)C2CCC(=O)N2C2CCCC2)cc1OC (stereo unspecified) | -16.4% (inactive) |  |
| Cc1ccc(-n2nc(CO)c(C(=O)NCCc3ccccc3)n2)cc1 | 3.15% (inactive) |  |
| Cc1nc(CC(=O)NNS(=O)(=O)c2ccc(F)c(Cl)c2)cs1 | 8.87% (inactive) |  |
| CSC1=NCCN1C(=O)Cc1cccc2ccccc12 | 8.2% (inactive) |  |
| O=C(NNc1cc(Cl)ccc1Cl)c1cccnc1Cl | -2.92% (inactive) |  |
| CCCCn1c(N)c(N(CCC(C)C)C(=O)COC(=O)c2cccnc2OCC)c(=O)[nH]c1=O | 14.9% (inactive) |  |
| O=C(CC1Oc2ccccc2NC1=O)NCCCN1CCN(Cc2ccccc2)CC1 (stereo unspecified) | 0.2% (inactive) |  |
| CC(Oc1ccc(F)cc1)C(=O)N1CCN(c2ncccn2)CC1 (stereo unspecified) | 1.97% (inactive) |  |
| N=c1c2c(-c3ccccc3)c(-c3ccccc3)n(Cc3ccccc3)c2ncn1CCCO |  | 18.4 µM (active) |
| Cc1ccc2nc(N3CCN(C(=O)c4ccco4)CC3)sc2c1 | -28.4% (inactive) |  |
| COc1ccc(S(=O)(=O)N2CCOCC2)cc1NC(=O)CC1CC2CCC1C2 (stereo unspecified) | 1.4% (inactive) |  |
| COC(=O)c1ccccc1Sc1c(/C=N/OCc2ccc(Cl)cc2)c(C(F)(F)F)nn1C |  | 20.6 µM (active) |
| O=S1(=O)CCN(C2CCCCCCCCCCC2)CC1 |  | 20.6 µM (active) |
| O=C(Nc1ccccc1C(=O)NCCCn1ccnc1)c1ccc(Cl)cc1Cl | -27.3% (inactive) |  |
| Cc1ccc(CN2C(=O)CCC2C(=O)NCCCN2CCCCC2C)cc1 (stereo unspecified) | -0.806% (inactive) |  |
| CN(Cc1ccco1)c1ncncc1-c1ccoc1 | -6.14% (inactive) |  |
| Cc1ccc2nnn(Cc3cccc(C(C)(C)C)c3O)c2c1 |  | 11.6 µM (active) |
| Cc1cccc(NC(=O)CCn2c(=O)oc3ccccc32)c1 | 5.57% (inactive) |  |
| COc1ccc(NC(=O)CSc2nc(C)cs2)cc1 | -29.3% (inactive) |  |
| COc1ccc(NC(=O)CCCN2C(=O)CCn3nc(-c4cn(C)c5ccccc45)cc32)cc1OC |  | 23.1 µM (active) |
| COc1ccc(C)cc1NC(=O)Nc1ccccc1SC | -14% (inactive) |  |

| SMILES | activity change, negative = growth inhibition | Potency |
| --- | --- | --- |
| CC(C)c1nnc(NC(=O)C2CCCN2S(=O)(=O)c2ccc(Cl)cc2)s1 (stereo unspecified) | -18.8% (inactive) |  |
| COc1ccc(NC(=O)CSc2nc(NS(=O)(=O)c3ccc(C)cc3)cc(=O)[nH]2)cc1 | -23.2% (inactive) |  |
| CC(C)OC(=O)c1ccc(NCc2cc(O)ccc2O)cc1Cl |  | 2.59 µM (active) |
| O=[N+]([O-])c1ccc(Oc2ccc(F)cc2Br)c2ccncc12 |  | 23.1 µM (active) |
| CCCNC(=O)C1CC(=O)N(c2ccc(OCc3ccccc3)cc2)C1 (stereo unspecified) | -22.4% (inactive) |  |
| O=C(Nc1nc(-c2cccnc2)cs1)c1ccccc1F | 3.03% (inactive) |  |
| COc1cccc(Cn2c(SCc3ccc(C(=O)N4CCC(C)CC4)cc3)nc3ccncc32)c1 |  | 20.6 µM (active) |
| CN(C)c1ccc(C2Nc3ccccc3C(=O)N2NS(=O)(=O)c2ccccc2)cc1 (stereo unspecified) | -1.24% (inactive) |  |
| COc1ccc(-c2nc(CCNC(=O)c3ccc(Br)o3)cs2)cc1 |  | 20.6 µM (active) and 18.4 µM (active) |
| Cc1cccc(C)c1OCCN1CCOCC1 | -24.1% (inactive) |  |
| O=C(CN1C(=O)NC2(CCCCC2)C1=O)N1CCN(C(=O)c2cccs2)CC1 | -3.5% (inactive) |  |
| COC(=O)c1cc2nc(-c3ccccc3)cc(C(F)(F)F)n2n1 | -1.82% (inactive) |  |
| COC(=O)c1cccc(NC(=O)CSc2nc(C)cc(=O)[nH]2)c1 | 1.31% (inactive) |  |
| CCSc1ncc(Cl)c(C(=O)Nc2c(C(=O)c3ccccc3)oc3ccccc23)n1 | 23% (inactive) |  |
| O=[N+]([O-])c1ccc(/C=C/c2ccc3cccnc3c2)cc1 |  | 10 µM (active) |
| CCOc1ccccc1NC(=O)Cc1cccs1 | -17.5% (inactive) |  |
| CCN(CC)S(=O)(=O)c1ccc(N2CCOCC2)c(NC(=O)c2ccc(=O)n(C)n2)c1 | 2.16% (inactive) |  |
| COc1ccc(Cn2ccn(CC(=O)Nc3cc(C)ccc3C)c(=O)c2=O)cc1 | 25% (inactive) |  |
| Cc1cc(C(=O)COC(=O)CNC(=O)c2ccc(F)cc2)c(C)n1Cc1ccco1 | -3.47% (inactive) |  |
| Cn1cccc1/C=C1\SC(=O)N(CC(=O)Nc2ccc(F)cc2)C1=O | -29.1% (inactive) |  |
| CCN(CC(=O)Nc1ccc2c(c1)OCO2)S(=O)(=O)c1ccccc1 | 1.23% (inactive) |  |
| CC(C)OC(=O)c1cc(NC(=O)C2C3CCC(O3)C2C(=O)O)cc(C(=O)OC(C)C)c1 (stereo unspecified) | 0.438% (inactive) |  |

| SMILES | activity change, negative = growth inhibition | Potency |
| --- | --- | --- |
| CC(C)CC(=O)N=C1SC2CS(=O)(=O)CC2N1CCc1ccccc1 (stereo unspecified) | -18.7% (inactive) |  |
| CC(C)(C)c1ccc(S(=O)(=O)N2CCN(C(=O)c3ccc4c(c3)C(=O)N(Cc3ccncc3)C4=O)CC2)cc1 | -20.4% (inactive) |  |
| COc1cc(OC)c(N2CC(C(=O)Nc3cc(Cl)ccc3N3CCOCC3)CC2=O)cc1Cl (stereo unspecified) |  | 3.66 µM (active) |
| Cc1cc(C(=O)NNC(=O)c2cccc(S(=O)(=O)N3CCOCC3)c2)c2ccccc2n1 | -3.56% (inactive) |  |
| CC1=C2C(=O)OC(c3ccoc3)C2(C)CCC1 (stereo unspecified) | -12.7% (inactive) |  |
| COCCCNC(=S)NC(=O)c1ccc([N+](=O)[O-])cc1 | -23.1% (inactive) |  |
| NC(=O)COC(=O)c1cc(S(=O)(=O)N2CCN(c3ccccc3)CC2)ccc1Cl | -2.99% (inactive) |  |
| COc1ccc(CNC(=O)COC(=O)C(CCSC)N2C(=O)c3ccccc3C2=O)cc1 (stereo unspecified) | -24.9% (inactive) |  |
| CC(=O)Nc1ccc(-c2csc(NC(=O)Nc3ccccc3)n2)cc1 |  | 1.16 µM (active) |
| CC(=O)Nc1ccc(/C=N/NC(=O)c2cccs2)cc1 | 0.163% (inactive) |  |
| O=c1c(O)c(Br)ccc2c(Br)c(O)c(O)c(O)c12 | 8.26% [at 9.04 µM] (inactive) |  |
| CCOc1ccc(NC(=O)Cn2c(C)ccc(C#N)c2=O)cc1 | 0.582% (inactive) |  |
| CNc1cc(-c2c(OC)cccc2OC)ncn1 | 1.04% (inactive) |  |
| Cc1cc(C(C)(C)C)cc(S(=O)(=O)Nc2ccc(C(=O)O)cc2)c1C | -0.652% (inactive) |  |
| CN1C(C(=O)NCC2CC2)CC2Cn3c(nc4ccccc43)C21 (stereo unspecified) | -5.86% (inactive) |  |
| Cc1ccnc(NC(=O)CCC(=O)N(CC(=O)NCCc2ccccc2)Cc2cccs2)c1 | -11.8% (inactive) |  |
| CCCOn1c(-n2nc(C)cc2C)nc2ccccc2c1=O | -8.69% (inactive) |  |
| COP1(=O)C[C@@H](O)[C@@H](O)[C@@H](COCc2ccccc2)O1 (stereo partly specified) | 0.0592% (inactive) |  |
| CCOc1cccc(/C=N/NC(=S)NCCN2CCOCC2)c1O |  | 2.91 µM (active) |
| COc1ccc(-c2nnc(SCC(=O)NC3CCCCC3)o2)cc1OC | -28.8% (inactive) |  |
| O=C(NCC(c1ccc(Cl)cc1)N1CCOCC1)c1ccccc1F (stereo unspecified) |  | 13 µM (active) |
| CCCc1ccc(OCC(O)CN2CCN(CCO)CC2)cc1 (stereo unspecified) | 10% (inactive) |  |

| SMILES | activity change, negative = growth inhibition | Potency |
| --- | --- | --- |
| Cc1ccc(OCCCC(=O)Nc2ccc(N3CCOCC3)cc2)cc1 | -18.3% (inactive) |  |
| c1ccc2cc(C3=NCCN3)ccc2c1 | -24% (inactive) |  |
| COc1ccc(NC(=O)c2sc3nc(C)nc(N4CCN(c5ccccn5)CC4)c3c2C)c(OC)c1 |  | 11.6 µM (active) |
| O=c1[nH]c(CCl)nc2cc(-c3ccc(Cl)cc3)sc12 |  | 2.31 µM (active) |
| CCc1cccc(C)c1NC(=O)COC(=O)CC1CCCC1 | 4.08% (inactive) |  |
| Cc1cc(=O)n2nc(N3CCCC(C(=O)NCc4cccc(Cl)c4)C3)sc2n1 (stereo unspecified) | 20.8% (inactive) |  |
| CC(C)CN(C(=O)CSc1nncn1C)C1CCS(=O)(=O)C1 (stereo unspecified) | -14.8% (inactive) |  |
| O=C1c2ccccc2C(=O)N1CCc1nn[nH]n1 | -5.45% (inactive) |  |
| CC(=O)Nc1ccc(S(=O)(=O)N(C)c2nc3ccccc3nc2Cl)cc1 |  | 23.1 µM (active) |
| CCc1ccc(NC(=O)C2CCCN2S(=O)(=O)c2ccc3nc(-c4ccccc4)[nH]c3c2)cc1 (stereo unspecified) |  | 23.1 µM (active) |
| CCC(C)OC(=O)C(C)Oc1ccc(-c2ccccc2)cc1 (stereo unspecified) | -4.46% (inactive) |  |
| COC(C[C@@H]1O[C@@H]1C(=O)[C@@H](C)OCc1ccccc1)OC | -0.475% (inactive) |  |
| N#Cc1ccc(-c2ccc(Cl)cc2)nc1Oc1ccc(F)cc1 | 3.35% (inactive) |  |
| O=c1c2cc([N+](=O)[O-])ccc2nc2n1CCC2 | -13.8% (inactive) |  |
| Cn1cc(C2OC(=O)c3ccccc32)c2ccccc21 (stereo unspecified) | -28.3% (inactive) |  |
| O=C(c1cccc(C(=O)N2CCN(c3ccc(F)cc3)CC2)c1)N1CCN(c2ccc(F)cc2)CC1 |  | 13 µM (active) |
| CC(=O)NC(C)(C)C1CC=C(C)/C(=N\O)C1 (stereo unspecified) | 7.54% (inactive) |  |
| O=C(CCC(=O)Nc1ccccc1)N/N=C/c1ccccc1F | 0.37% (inactive) |  |
| Cc1cc(C)cc(NC(=O)CCS(=O)(=O)c2cc3c4c(c2)CCN4C(=O)CC3)c1 | -2.61% (inactive) |  |
| NS(=O)(=O)c1cccc(NC(=O)CC23CC4CC(CC(Br)(C4)C2)C3)c1 | -2.07% (inactive) |  |
| CCNC(=S)NCC | 15.3% (inactive) |  |
| CC1CCN(CCCn2c(SCC(=O)NC3CCCC3)nc3ccccc3c2=O)CC1 | 15.5% (inactive) |  |

| SMILES | activity change, negative = growth inhibition | Potency |
| --- | --- | --- |
| Cc1csc(NC(=S)Nc2cccc(Cl)c2)n1 |  | 4.61 µM (active) |
| COc1ccccc1-n1nnnc1SCC(=O)NC(=O)Cc1ccccc1 | 9.83% (inactive) |  |
| O=C(O)C1CCCN1C1=NS(=O)(=O)c2ccccc21 (stereo unspecified) | 18.4% (inactive) |  |
| CCOc1ccc(CCNC(=O)COC(=O)CCS(=O)(=O)c2ccc(C)cc2)cc1OCC | -8.89% (inactive) |  |
| COCCn1c(C)cc(C(=O)COC(=O)CNC(=O)c2ccco2)c1C | 0.941% (inactive) |  |
| O=C(CN1CCN(c2nc(-c3ccccc3)cs2)CC1)NCc1ccc2c(c1)OCO2 | -25.4% (inactive) |  |
| CN(C)CC/C=C1\c2ccccc2CSc2ccccc21 | -2.35% (inactive) |  |
| CC1(C(=O)NCc2ccccc2)CN(S(C)(=O)=O)CC(=O)N1CC(F)(F)F (stereo unspecified) | -11.4% (inactive) |  |
| FC(F)(F)c1cccc(Nc2ncnc3ccccc23)c1 |  | 18.4 µM (active) |
| COCCn1c(C)cc(C(=O)CSc2nnc(C3CC3)n2C2CC2)c1C | -6.52% (inactive) |  |
| CCOCC(=O)Nc1cc(OC)c(Cl)cc1OC | -4.91% (inactive) |  |
| CCCCCCCCCCCCCCCCO | 4.89% (inactive) |  |
| CCCCn1nnnc1C1(C)CCC(=O)N1Cc1ccc(OC)c(OC)c1 (stereo unspecified) | -5.49% (inactive) |  |
| O=C(N/N=C/c1ccccn1)C12CC3CC(CC(C3)C1)C2 | -2.56% (inactive) |  |
| COc1ccc(Cl)cc1-n1c(=S)sc2c(=O)n(-c3ccc(F)cc3)c(SCC(=O)O)nc21 | 1.54% (inactive) |  |
| S=C(NCc1ccco1)NCc1ccccc1Cl | 13.1% (inactive) |  |
| CCc1cc2c(=O)c(-c3nc4ccccc4n3C)c(CCCC(=O)O)oc2cc1OC(=O)C(C)(C)C | -28.1% (inactive) |  |
| C=CCNC(=O)c1ccc(C)c(Br)c1 | -20.1% (inactive) |  |
